PubChem BioAssay AID1159580 (chemical genetic matrix, 2015)
Among all 5,500 compounds or so, about 2,000 (36%) were called active. Inconclusive results (about 18%) are left out. Rule as the data show it: active = normalized growth mostly below about 0.91 (no sharp cut-off); inconclusive = no clear call, values can overlap the other calls; inactive = mostly above about 0.92. Some of the results follow.

Experiment: chemical genetic growth profiling, strain panel (AID 1159580);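 also: tested at 20 µM; growth read once vehicle control cultures reached saturation at 30 °C; 1 = growth at the plate median or of vehicle wells; lower values mean less growth of the strain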
Details: S. cerevisiae deletion strains, growth OD
[1] = locus YAL040C, strain CLN3, active compounds read low
[2] = locus YCL061C, strain MRC1 (second series), active compounds read low
[3] = locus YDR363W, strain ESC2, active compounds read low
[4] = locus YER002W, strain NOP16, active compounds read low
[5] = locus YGR229C, strain SMI1, active compounds read low
[6] = locus YMR307W, strain GAS1, active compounds read low
[7] = locus YNL175C, strain NOP13, active compounds read low
[8] = locus YNL197C, strain WHI3, active compounds read low
[9] = locus YNL224C, strain SQS1, active compounds read low
[10] = locus YOR083W, strain WHI5 (second series), active compounds read low

Measured: normalized growth

CN[C@H](CC(C)C)C(=O)N[C@H]1C(=O)N[C@@H](CC(N)=O)C(=O)N[C@H]2C(=O)N[C@H]3C(=O)N[C@H](C(=O)N[C@H](C(=O)O)c4cc(O)cc(O)c4-c4cc3ccc4O)[C@H](O)c3ccc(c(Cl)c3)Oc3cc2cc(c3O[C@@H]2O[C@H](CO)[C@@H](O)[C@H](O)[C@H]2O[C@H]2C[C@](C)(N)[C@H](O)[C@H](C)O2)Oc2ccc(cc2Cl)[C@H]1O
inactive: [1] 0.985 | [2] 1.01 | [3] 1.01 | [4] 1.01 | [5] 1.03 | locus YMR263W, strain SAP30, active compounds read low 0.997 | [6] 1 | locus YNL153C, strain GIM3, active compounds read low 0.984 | [7] 1.01 | [8] 1.03 | [9] 0.991 | [10] 0.985

CCCN(CCC)CCc1cccc2c1CC(=O)N2
inactive: locus YAL021C, strain ccr4, active compounds read low 0.978 | locus YAL026C, strain drs2, active compounds read low 0.979 | locus YAL030W, strain snc1, active compounds read low 0.981 | [1] 1.03 | locus YBL061C, strain skt5, active compounds read low 0.963 | locus YBR009C, strain hhf1, active compounds read low 0.984 | locus YBR023C, strain chs3, active compounds read low 0.962 | locus YBR171W, strain sec66, active compounds read low 0.96 | locus YBR231C, strain swc5, active compounds read low 0.99 | locus YBR279W, strain paf1, active compounds read low 0.977 | locus YCL011C, strain gbp2, active compounds read low 0.981 | locus YCL016C, strain dcc1, active compounds read low 0.964 | [2] 0.997 | locus YCL061C, strain MRC1, active compounds read low 0.965 | locus YCL069W, strain vba3, active compounds read low 0.966 | locus YCR088W, strain abp1, active compounds read low 0.969 | locus YDL005C, strain med2, active compounds read low 0.977 | locus YDL040C, strain nat1, active compounds read low 0.977 | locus YDR001C, strain nth1, active compounds read low 0.968 | locus YDR069C, strain doa4, active compounds read low 0.983 | locus YDR137W, strain rgp1, active compounds read low 0.951 | locus YDR159W, strain sac3, active compounds read low 0.966 | locus YDR195W, strain ref2 0.949 | locus YDR297W, strain sur2, active compounds read low 0.978 | locus YDR334W, strain swr1, active compounds read low 0.954 | locus YDR335W, strain msn5, active compounds read low 0.969 | [3] 1.03 | locus YDR392W, strain spt3, active compounds read low 0.96 | locus YEL003W, strain gim4, active compounds read low 0.973 | locus YEL037C, strain rad23, active compounds read low 0.971 | locus YEL061C, strain CIN8 (second series), active compounds read low 0.981 | [4] 1.02 | locus YER015W, strain faa2, active compounds read low 0.987 | locus YER016W, strain bim1, active compounds read low 0.975 | locus YER111C, strain swi4, active compounds read low 0.955 | locus YER155C, strain BEM2 (second series), active compounds read low 0.959 | locus YFR010W, strain ubp6, active compounds read low 0.967 | locus YGL167C, strain pmr1, active compounds read low 0.963 | locus YGL173C, strain kem1, active compounds read low 0.969 | locus YGL227W, strain vid30, active compounds read low 0.972 | locus YGL240W, strain doc1, active compounds read low 0.991 | locus YGL253W, strain hxk2, active compounds read low 0.993 | locus YGR078C, strain PAC10, active compounds read low 0.988 | [5] 1.04 | locus YHR013C, strain ard1, active compounds read low 0.94 | locus YHR027C, strain rpn1, active compounds read low 0.959 | locus YHR030C, strain SLT2, active compounds read low 0.947 | locus YHR079C, strain IRE1, active compounds read low 0.941 | locus YHR142W, strain chs7, active compounds read low 0.952 | locus YJL092W, strain hpr5, active compounds read low 0.966 | locus YJL095W, strain BCK1 (second series), active compounds read low 0.972 | locus YJL095W, strain BCK1, active compounds read low 1.01 | locus YJL115W, strain asf1, active compounds read low 0.958 | locus YJL129C, strain trk1, active compounds read low 0.973 | locus YJL154C, strain vps35, active compounds read low 0.974 | locus YJL164C, strain tpk1, active compounds read low 0.981 | locus YJL166W, strain qcr8, active compounds read low 0.988 | locus YJL187C, strain SWE1, active compounds read low 0.976 | locus YJR066W, strain TOR1, active compounds read low 0.94 | locus YJR075W, strain HOC1, active compounds read low 1.01 | locus YKL160W, strain elf1, active compounds read low 0.978 | locus YKR026C, strain gcn3, active compounds read low 0.968 | locus YKR091W, strain srl3, active compounds read low 0.983 | locus YLL001W, strain dnm1, active compounds read low 0.977 | locus YLL026W, active compounds read low 0.981 | locus YLL041C, strain sdh2, active compounds read low 0.974 | locus YLR027C, strain aat2, active compounds read low 0.972 | locus YLR113W, strain HOG1, active compounds read low 1.03 | locus YLR221C, strain rsa3, active compounds read low 0.975 | locus YLR258W, strain gsy2, active compounds read low 0.979 | locus YLR262C, strain YPT6 (second series), active compounds read low 0.976 | locus YLR320W, strain mms22, active compounds read low 0.969 | locus YLR342W, strain FKS1, active compounds read low 0.981 | locus YLR357W, strain rsc2, active compounds read low 0.961 | locus YLR370C, strain arc18, active compounds read low 0.96 | locus YLR384C, strain iki3, active compounds read low 0.969 | locus YML120C, strain ndi1, active compounds read low 0.972 | locus YMR058W, strain fet3, active compounds read low 0.977 | locus YMR125W, strain sto1, active compounds read low 0.967 | locus YMR129W, active compounds read low 0.969 | locus YMR205C, strain PFK2, active compounds read low 0.965 | locus YMR231W, strain pep5, active compounds read low 0.975 | [6] 0.95 | locus YNL071W, strain lat1, active compounds read low 0.984 | locus YNL128W, strain TEP1, active compounds read low 0.989 | [7] 1.01 | locus YNL183C, strain NPR1, active compounds read low 0.966 | [8] 0.999 | locus YNL209W, strain ssb2, active compounds read low 0.97 | [9] 0.988 | locus YNL248C, strain rpa49, active compounds read low 0.955 | locus YNL322C, strain KRE1 (second series), active compounds read low 0.985 | locus YNL322C, strain KRE1, active compounds read low 1.01 | locus YNR049C, strain mso1, active compounds read low 0.966 | locus YOR001W, strain rrp6, active compounds read low 0.972 | locus YOR070C, strain gyp1, active compounds read low 0.974 | locus YOR080W, strain dia2, active compounds read low 0.957 | [10] 1 | locus YOR083W, strain WHI5, active compounds read low 0.975 | locus YOR106W, strain vam3, active compounds read low 0.977 | locus YOR231W, strain MKK1, active compounds read low 0.978 | locus YOR265W, strain rbl2, active compounds read low 0.972 | locus YOR270C, strain vph1, active compounds read low 0.944 | locus YOR290C, strain snf2, active compounds read low 0.953 | locus YPL051W, strain arl3, active compounds read low 0.975 | locus YPL078C, strain atp4, active compounds read low 0.969 | locus YPL106C, strain sse1, active compounds read low 0.99 | locus YPL240C, strain hsp82, active compounds read low 0.976 | locus YPL241C, strain CIN2, active compounds read low 1 | locus YPL256C, strain CLN2, active compounds read low 0.943
